Here are results for 37 molecules from the supplement of paper PMC10720658.

± gives the standard deviation of the averaged measurements.

The assay deals with AEK1 (Tb927.3.2440). The assay can be described thus: percent reduction in TR-FRET probe signal relative to DMSO control; higher = stronger displacement of ATP-site probe (binding). Conditions: 1 µM; incubation time 1 h. In general terms: TR-FRET usually uses a lanthanide donor and a delayed reading to cut background.
On to `COc1cc2ncnc(Nc3ccc(O)c(Br)c3)c2cc1OC`, for which the “percent reduction in TR-FRET probe signal” value (“percent reduction” below) was -7.2 ± 7.7%. With `O=c1c(O)c(-c2ccc(O)c(O)c2)oc2cc(O)cc(O)c12` [Quercetin], the “percent reduction” value turned out to be 8.35 ± 5.3%. Take `C[C@@H]1CCN(C(=O)CC#N)C[C@@H]1N(C)c1ncnc2[nH]ccc12`: the “percent reduction” value worked out at 5.48 ± 7.8%. Consider `C=CC(=O)Nc1cccc(Oc2nc(Nc3ccc(N4CCN(C)CC4)cc3)nc3ccsc23)c1`, for which the “percent reduction” value was -10.3 ± 4.1%. For the molecule `Cl.Cl.c1cc(-c2cnn3cc(-c4ccc(OCCN5CCCCC5)cc4)cnc23)ccn1` [Dorsomorphin 2HCl], the “percent reduction” value is -8.77 ± 4.9%. For the molecule `C[C@@H](N)[C@H]1CC[C@H](C(=O)Nc2ccncc2)CC1.Cl.Cl`, the “percent reduction” value amounted to 2.66 ± 6.8%. As for `CC[C@@H]1C(=O)N(C)c2cnc(Nc3ccc(C(=O)NC4CCN(C)CC4)cc3OC)nc2N1C1CCCC1`, the “percent reduction” value is -1.92 ± 12%. In the case of `O=C1c2ccccc2-c2n[nH]c3cccc1c23` it was -3.83 ± 17%. In the case of `Cl.O=S(=O)(c1cccc2cnccc12)N1CCCNCC1` [Fasudil (HA-1077) HCl] it was 4.93 ± 2%.

Regarding `CN1CC[C@@H](c2c(O)cc(O)c3c(=O)cc(-c4ccccc4Cl)oc23)[C@@H]1CO.Cl`, the “percent reduction” value turned out to be 4 ± 2.6%. As for `CO[C@@H](C)Cn1c(=O)n(C)c2cnc3ccc(-c4cncc(C(C)(C)O)c4)cc3c21`, the figure is 3.02 ± 4.9%; as for `NC(=O)c1ncn([C@@H]2O[C@H](CO)[C@@H](O)[C@H]2O)c1N` [AICAR (Acadesine)], -1.92 ± 11%; as for `C=CC(=O)Nc1cccc(Oc2nc(Nc3ccc(N4CCN(C)CC4)cc3)ncc2Cl)c1`, 1.06 ± 9.5%. Turning to `Cn1cnc2c(F)c(Nc3ccc(Br)cc3F)c(C(=O)NOCCO)cc21`, the “percent reduction” value is -1.44 ± 2.7%.

As for `Cc1cc(CS(=O)(=O)c2ccccc2)cc(OCc2ccc(CN3CCC[C@@H]3CO)cc2)c1`, the “percent reduction” value is -6.92 ± 5.9%. Take `Nc1cccc(S(=O)(=O)N2CCCN(S(=O)(=O)c3ccc4c(c3)OCCO4)CC2)c1`: the “percent reduction” value is -6.38 ± 4.5%.

On to `Oc1c(F)cc(-c2cnccc2-c2ccc(N3CCOCC3)cc2)cc1F`, for which the “percent reduction” value turned out to be 8.04 ± 13%. Turning to `CN(c1ccccc1CNc1nc(Nc2ccc3c(c2)CC(=O)N3)ncc1C(F)(F)F)S(C)(=O)=O`, the “percent reduction” value was 55.1 ± 4.3%. Take `COc1cc2ncnc(Oc3cccc(NC(=O)Nc4cc(C(C)(C)C(F)(F)F)on4)c3)c2cc1OC`: the “percent reduction” value came to 1.1 ± 13%. As for `O=c1c(-c2ccc(O)cc2)coc2cc(O)cc(O)c12` [Genistein], the “percent reduction” value was found to be 23.3 ± 20%. Consider `Cc1ncc(-c2ccnc(Nc3ccc(S(C)(=O)=O)cc3)n2)n1C(C)C`, for which the “percent reduction” value was -3.5 ± 1.6%. As for `Cc1cc(Nc2nc(N[C@@H](C)c3ncc(F)cn3)ncc2Cl)n[nH]1`, the figure is 56.5 ± 16%; as for `CCC[C@H](NC(=O)/C(C#N)=C/c1cccc(Br)n1)c1ccccc1` [Degrasyn (WP1130)], 2.37 ± 17%. Turning to `CC[C@H](Nc1ncnc2[nH]cnc12)c1nc2cccc(F)c2c(=O)n1-c1ccccc1` [CAL-101 (Idelalisib, GS-1101)], the “percent reduction” value was 0.66 ± 12%. In the case of `Cc1ccc(C(=O)Nc2ccc(CN3CCN(C)CC3)c(C(F)(F)F)c2)cc1C#Cc1cnc2cccnn12` it was 0.933 ± 14%; in that of `CNC(=O)c1cc(Oc2ccc(NC(=O)Nc3ccc(Cl)c(C(F)(F)F)c3)cc2)ccn1.Cc1ccc(S(=O)(=O)O)cc1` [Sorafenib Tosylate], 17 ± 12%; in that of `O=C(Nc1ccccc1C(=O)NC1CCCCNC1=O)c1cc2ccccc2s1` (configuration not stated), -0.533 ± 1.2%. Regarding `COc1cc2ncnc(Nc3cccc(Cl)c3)c2cc1OC` [AG-1478 (Tyrphostin AG-1478)], the “percent reduction” value was determined as 0.453 ± 6.3%.

As to `C1=C/COCc2cc(ccc2OCCN2CCCC2)Nc2nccc(n2)-c2cccc(c2)COC/1` [Pacritinib (SB1518)], the “percent reduction” value was -2.95 ± 9.1%. In the case of `CN(C)S(=O)(=O)c1ccc2c(c1)/C(=C/c1cc3c([nH]1)CCCC3)C(=O)N2` it was 43.6 ± 21%; in that of `O=C(/C=C/c1ccc(O)c(O)c1)c1ccc(O)cc1O` [Butein], 4.05 ± 5.4%; in that of `CN(C[C@@H]1COCCO1)S(=O)(=O)Nc1ccc2ccc3ncc(-c4cnn(C)c4)cc3c(=O)c2c1`, 7.88 ± 10%. As to `CC(C)NC[C@@H](C(=O)N1CCN(c2ncnc3c2[C@H](C)C[C@H]3O)CC1)c1ccc(Cl)cc1`, the “percent reduction” value turned out to be 11.4 ± 8.1%. Take `CCCCCCCCCCCCc1ccc(S(=O)(=O)Nc2nncs2)cc1`: the “percent reduction” value stood at 11.2 ± 4.2%. In the case of `CCNC(=O)Nc1ccc(-c2nc3c(c(N4CCOC[C@@H]4C)n2)CCN(C2COC2)C3)cc1` it was 13.6 ± 12%; in that of `CN1CCN(Cc2ccc(-c3cnc4[nH]cc(-c5ccc6[nH]ccc6c5)c4c3)cc2)CC1`, 11.2 ± 7.5%. As for `CN1CCC(CNc2ccc3ncc(-c4cccc(OC(F)(F)F)c4)n3n2)CC1` [SGI-1776 free base], the figure is 30 ± 15%.
